PubChem BioAssay

Key:
[1] = test system: Botulinum neurotoxin type F light chain protease (Clostridium botulinum); assay: Botulinum neurotoxin type F light chain protease inhibition, multiplex microsphere flow cytometry, validation set (AID 588459); settings: multiplex microsphere protease substrate cleavage assay, at 10 µM, active compounds read high
[2] = biological target: Botulinum neurotoxin type A (Clostridium botulinum) (UniProt P0DPI0); assay: BoNT/A light chain protease inhibitors, biochemical, multiplex microsphere flow cytometry, validation set (AID 588460); settings: at 10 µM, active compounds read high
[3] = biological target: Lethal factor (Bacillus anthracis) (UniProt P15917); assay: Lethal factor protease inhibitors, Bacillus anthracis, multiplex microsphere cleavage assay, validation set (AID 588461); settings: flow cytometry, at 10 µM, active compounds read high

Measured: inhibition

Lethal factor (Bacillus anthracis), sequence (P15917 whole entry, looked up): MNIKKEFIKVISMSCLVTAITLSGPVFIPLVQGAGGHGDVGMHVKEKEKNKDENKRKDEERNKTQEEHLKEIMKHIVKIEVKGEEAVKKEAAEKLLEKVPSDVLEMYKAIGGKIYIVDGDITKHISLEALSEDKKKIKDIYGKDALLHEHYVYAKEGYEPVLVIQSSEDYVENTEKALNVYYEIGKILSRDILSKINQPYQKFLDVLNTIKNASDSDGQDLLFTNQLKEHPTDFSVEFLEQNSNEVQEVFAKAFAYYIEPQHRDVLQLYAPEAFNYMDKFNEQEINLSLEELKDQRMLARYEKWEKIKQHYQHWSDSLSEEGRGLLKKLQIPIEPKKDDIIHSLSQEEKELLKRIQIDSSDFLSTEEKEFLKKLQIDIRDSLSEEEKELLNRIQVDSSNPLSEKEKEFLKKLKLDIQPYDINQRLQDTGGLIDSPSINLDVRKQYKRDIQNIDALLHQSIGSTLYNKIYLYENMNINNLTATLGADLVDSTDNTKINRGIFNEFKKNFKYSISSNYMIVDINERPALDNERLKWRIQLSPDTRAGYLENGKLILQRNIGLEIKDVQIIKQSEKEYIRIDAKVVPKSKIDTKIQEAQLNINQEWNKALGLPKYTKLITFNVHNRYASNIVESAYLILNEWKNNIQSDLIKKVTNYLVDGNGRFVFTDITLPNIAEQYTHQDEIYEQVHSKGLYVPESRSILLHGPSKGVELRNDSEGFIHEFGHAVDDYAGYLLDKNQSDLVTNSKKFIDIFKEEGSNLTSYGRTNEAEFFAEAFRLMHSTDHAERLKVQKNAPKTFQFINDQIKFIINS
Botulinum neurotoxin type A (Clostridium botulinum), sequence (P0DPI0 whole entry, looked up): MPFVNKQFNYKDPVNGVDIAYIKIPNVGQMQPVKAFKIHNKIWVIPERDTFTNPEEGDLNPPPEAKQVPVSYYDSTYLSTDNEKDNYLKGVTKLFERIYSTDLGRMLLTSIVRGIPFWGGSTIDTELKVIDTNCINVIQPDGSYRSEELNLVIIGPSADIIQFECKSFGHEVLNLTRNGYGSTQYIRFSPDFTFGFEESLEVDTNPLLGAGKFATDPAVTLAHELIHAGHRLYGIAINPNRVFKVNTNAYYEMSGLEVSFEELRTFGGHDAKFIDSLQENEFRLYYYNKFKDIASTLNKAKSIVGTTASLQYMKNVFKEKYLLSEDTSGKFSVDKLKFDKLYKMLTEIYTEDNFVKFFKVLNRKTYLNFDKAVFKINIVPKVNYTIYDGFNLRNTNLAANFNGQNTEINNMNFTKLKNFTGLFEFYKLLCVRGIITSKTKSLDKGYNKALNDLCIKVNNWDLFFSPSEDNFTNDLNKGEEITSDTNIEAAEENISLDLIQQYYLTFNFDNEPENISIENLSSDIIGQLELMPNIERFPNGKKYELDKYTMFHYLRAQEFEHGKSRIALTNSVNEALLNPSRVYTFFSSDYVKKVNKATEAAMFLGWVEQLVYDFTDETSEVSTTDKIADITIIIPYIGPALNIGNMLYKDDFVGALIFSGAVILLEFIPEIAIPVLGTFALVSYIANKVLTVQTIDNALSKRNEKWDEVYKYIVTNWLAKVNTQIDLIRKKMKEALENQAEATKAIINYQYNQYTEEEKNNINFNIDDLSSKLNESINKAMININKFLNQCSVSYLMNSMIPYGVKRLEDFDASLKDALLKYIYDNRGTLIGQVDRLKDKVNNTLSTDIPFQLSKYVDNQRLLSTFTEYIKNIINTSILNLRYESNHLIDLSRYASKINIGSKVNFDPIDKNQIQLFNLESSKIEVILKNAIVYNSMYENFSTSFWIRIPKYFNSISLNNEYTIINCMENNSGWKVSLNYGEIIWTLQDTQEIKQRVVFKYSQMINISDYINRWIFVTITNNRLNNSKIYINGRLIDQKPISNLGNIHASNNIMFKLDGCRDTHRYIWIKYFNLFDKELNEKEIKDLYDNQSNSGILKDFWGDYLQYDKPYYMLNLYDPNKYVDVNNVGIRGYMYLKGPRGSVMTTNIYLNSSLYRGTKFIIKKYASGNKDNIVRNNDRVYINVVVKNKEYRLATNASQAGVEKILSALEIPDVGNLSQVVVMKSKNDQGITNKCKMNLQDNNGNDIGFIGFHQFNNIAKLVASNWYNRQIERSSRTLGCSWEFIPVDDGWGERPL

CCOc1ccc2oc(-c3ccccc3)c(C(=O)O)c2c1
inactive: [1] -1.1% | [2] -0.2% | [3] -3.1%

O=C(O)C1CSC(c2ccc3c(c2)OCO3)N1 (stereo not given)
inactive: [1] 3.1% | [2] 1.1% | [3] -0.7%

CC(CCc1ccccc1)NCC(O)c1ccc(O)c(C(N)=O)c1 (stereo not given)
inactive: [1] -1% | [2] -1.4% | [3] 0.1%

O=C(CCCN1CC=C(n2c(=O)[nH]c3ccccc32)CC1)c1ccc(F)cc1
inactive: [1] -1.3% | [2] -1% | [3] -5.4%

CC(=O)N=c1sc(S(N)(=O)=O)nn1C
inactive: [1] 4.1% | [2] 0.8% | [3] 4.2%

CC[N+](C)(CC)CCOC(=O)C(O)(c1ccccc1)C1CCCCC1 (stereo not given)
inactive: [1] 4.8% | [2] 1.4% | [3] -1.1%

COc1cc(=O)n(C)c2ccccc12
inactive: [1] -9.2% | [2] -2.1% | [3] -7.3%

O=C(NCCc1cccc(F)c1)[C@@H]1CSC2c3ccccc3C(=O)N21 (stereo not given in full)
inactive: [1] 0.2% | [2] -0.3% | [3] 0.6%

CC(=O)[C@@]1(O)CC[C@H]2[C@@H]3C[C@H](C)C4=CC(=O)CC[C@]4(C)[C@H]3CC[C@@]21C
inactive: [1] -1.7% | [2] -2.5% | [3] -5.5%

CN(CCO)CC(O)Cn1cnc2c1c(=O)n(C)c(=O)n2C (stereo not given) (tested in a mixture with another compound)
inactive: [1] -0.4% | [2] 1.1% | [3] -3.6%
